PubChem BioAssay (Tox21)
Where “and” joins values, the source holds several entries; their conditions need not be identical. Equal values may be shown once. Records with an inconclusive call do not appear. Calls of active or inactive are those of the source. Calls follow the shape of the dose curve; as a rule, active = well fitted cell-killing curve with a large enough effect in the repeat runs; inconclusive = weak or mixed curves; inactive = flat fitted curve, though single readings scatter.

assay: qHTS RealTime-Glo MT Cell Viability Assay in HepG2 cells - 16 hour (AID 1224885); conditions: RealTime-Glo luminescence; series mostly up to 76.8 µM; also: nearly all actives have a fitted effect of over 50% in size
Source text: U.S. Tox21 Program National Center for Advancing Translational Sciences [NCATS] NIH Chemical Genomics Center [NCGC] U.S. Environmental Protection Agency [EPA] National Institutes of Environmental Health Sciences [NIEHS] National Toxicology Program [NTP] U.S. Food and Drug Administration [FDA] Tox21 Assay Overview: Measure of cell viability is critical in the cell-base assay. Analysis of cell viability is necessary for the characterization of cell responses to cytotoxic drugs and environmental stress. A RealTime-Glo MT Cell Viability Assay to monitor cell viability in real time of continues cell culture during 40 hours of compound treatment was used to screen Tox21 10K library compounds in HepG2 cells. The RealTime-Glo MT Cell Viability Assay is a nonlytic, homogeneous, bioluminescent method to measure cell viability in real time using a simple, plate-based method. The assay involves adding NanoLuc luciferase and a cell-permeant prosubstrate to cells in culture. Viable cells reduce the proprietary prosubstrate to generate a substrate for NanoLuc luciferase. This substrate diffuses from cells into the surrounding culture medium, where it is rapidly used by the NanoLuc Enzyme to produce a luminescent signal. The signal correlates with the number of viable cells, making the assay well suited for cytotoxicity studies.
Tox21 Assay Protocol Summary: The mixture of HepG2 cell suspension and reagents were dispensed at 600cells/6 ul/well in 1536-well tissue culture treated black solid bottom plates using a Multidrop dispenser. After the assay plates were incubated at a 37 C/5% CO2 incubator for 5 hours, 23 nL of compounds dissolved in DMSO, positive and negative controls was transferred to the assay plate by a pintool work station. The plates were incubated at 37 C for 40 hours. The luminescence intensity were measured at 0h, 8h, 16h, 24h, 32h and 40h time points using ViewLux plate reader during compound treatment.
% is scaled to controls: 0 for no effect and ±100 for the full control effect.

For `COc1cc(Cc2cnc(N)nc2N)cc(OC)c1OC`, which outcome is on record?
Its outcome is “inactive”.

With `C/C=C1/CC2C=CC1C2` (stereo not given) as the compound, how does the outcome read?
Its outcome is “inactive”.

With `CC(C)(N)CO` as the compound, how does the outcome read?
Its outcome is “inactive”.

For `Cc1ccc2oc(=O)ccc2c1`, which outcome is on record?
Its outcome is “inactive”.

For `CC(C)(C)[C@@H](O)[C@@H](Cc1ccc(Cl)cc1)n1cncn1`, which outcome is on record?
The outcome was “inactive”.

With `CCCCCOC(C)=O` as the compound, how does the outcome read?
The outcome was “inactive”.

With `CN(C)CCOCCN(C)C` as the compound, how does the outcome read?
The outcome was “inactive”.

For `CCN(CC)c1ccc(C(=O)c2ccccc2C(=O)O)c(O)c1`, which outcome is on record?
The outcome was “inactive”.

Which outcome does the source give for `N[C@@H](Cc1cc(I)c(Oc2cc(I)c(O)c(I)c2)c(I)c1)C(=O)O` here?
Its outcome is “inactive”.

With `c1ccc2scnc2c1` as the compound, how does the outcome read?
The outcome was “inactive”.

For `CCN(CC)CCCC(C)Nc1ccnc2cc(Cl)ccc12` (stereo not given), which activity change, negative = cytotoxic is on record?
Its activity change, negative = cytotoxic is 1.09% [at 6.97 µM] (inactive) and -5.7% [at 15.8 µM] (inactive).

Which outcome does the source give for `c1ccc2c(c1)ccc1ccccc12` here?
Its outcome is “inactive”.

Which outcome does the source give for `CN(C)CCCN` here?
Its outcome is “inactive”.

Which outcome does the source give for `CCCCCCCCCCCCCCCO` here?
The outcome was “inactive”.

For `c1c[nH]cn1`, which outcome is on record?
Its outcome is “inactive”.

Which outcome does the source give for `CCCCCCCCCC` here?
Its outcome is “inactive”.

For `C#C[C@]1(O)CC[C@H]2[C@@H]3CCC4=CC(=O)CC[C@@H]4[C@H]3CC[C@@]21C`, which outcome is on record?
The outcome was “inactive”.

With `C=CCOC(=O)c1ccccc1C(=O)OCC=C` as the compound, how does the outcome read?
Its outcome is “inactive”.

With `CCOC(=O)NNc1nncc2ccccc12` as the compound, how does the outcome read?
The outcome was “inactive”.

Which outcome does the source give for `Cc1occc(=O)c1O` here?
Its outcome is “inactive”.

With `CC(C)CC(=O)CC(C)C` as the compound, how does the outcome read?
The outcome was “inactive”.

With `O=S1(=O)CC=CC1` as the compound, how does the outcome read?
The outcome was “inactive”.

With `O=C(O)c1ccccc1C(c1ccc(O)cc1)c1ccc(O)cc1` as the compound, how does the outcome read?
The outcome was “inactive”.

With `CCCSc1ccc2nc(NC(=O)OC)[nH]c2c1` as the compound, how does the outcome read?
The outcome was “inactive”.

Which outcome does the source give for `C#CCN(C)Cc1ccccc1` here?
The outcome was “inactive”.

Which outcome does the source give for `Cc1cccnc1` here?
Its outcome is “inactive”.

With `CC(c1cc2ccccc2s1)N(O)C(N)=O` (stereo not given) as the compound, how does the outcome read?
The outcome was “inactive”.

Which outcome does the source give for `CCc1cccc(C)c1N` here?
The outcome was “inactive”.

For `COc1ccc(Cl)cc1C(=O)NCCc1ccc(S(=O)(=O)NC(=O)NC2CCCCC2)cc1`, which outcome is on record?
Its outcome is “inactive”.

For `C[C@H]1C[C@H]2[C@@H]3CCC4=CC(=O)C=C[C@]4(C)[C@@]3(F)[C@@H](O)C[C@]2(C)[C@@]1(O)C(=O)CO`, which outcome is on record?
Its outcome is “inactive”.

For `Cc1cnc(C(=O)NCCc2ccc(S(=O)(=O)NC(=O)NC3CCCCC3)cc2)cn1`, which outcome is on record?
Its outcome is “inactive”.

With `O=C(O)[C@H](O)[C@@H](O)[C@H](O)[C@H](O)CO` as the compound, how does the outcome read?
Its outcome is “inactive”.

For `O=C=NCCCCCCN=C=O`, which outcome is on record?
The outcome was “inactive”.

With `COCCCOc1ccnc(CS(=O)c2nc3ccccc3[nH]2)c1C` (stereo not given) as the compound, how does the outcome read?
Its outcome is “inactive”.

Which outcome does the source give for `CC1CCC2CC1C2(C)C` (stereo not given) here?
Its outcome is “inactive”.

Which outcome does the source give for `C=C(C)C(=O)O[C@H]1C[C@@H]2CC[C@@]1(C)C2(C)C` here?
The outcome was “inactive”.

For `CN(C)CCC(c1ccccc1)c1ccccn1` (stereo not given), which outcome is on record?
The outcome was “inactive”.

Which outcome does the source give for `CCCCC(CC)COC(=O)C(C#N)=C(c1ccccc1)c1ccccc1` (stereo not given) here?
The outcome was “inactive”.

For `O=C(O)c1cc(O)c(O)c(O)c1`, which outcome is on record?
Its outcome is “inactive”.

Which outcome does the source give for `CCCCCCCCCCCCc1ccccc1` here?
The outcome was “inactive”.
